In PubChem BioAssay:
Values joined by “and” are separate entries in the source; they are usually repeats but may differ in a detail not shown here. Equal entries are not always repeated. Where a structure was tested more than once in an assay, its records may differ in their call. Active and inactive are the calls of the source. Unless noted, the rule behind the calls is not given here.

How the values were obtained:
[1] = circadian clock period modulators, cell-based, LOPAC library, luminescence reporter (AID 2774); conditions: circadian reporter cells, at 7 µM, actives lie on both sides;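 note: values are relative to mean of DMSO wells on each plate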
[2] = system: Hepatitis C virus NS3 helicase; assay: HCV NS3 helicase inhibitors, primary screen, biochemical, fluorescence polarization, LOPAC1280 library (AID 687035; in the data active = inhibition above about 37%); conditions: Purified HCV NS3 helicase, Cy5-dT15 ssDNA binding fluorescence polarization; stronger effect = higher value; concentration not given here
[3] = Cy5 fluorescence quenching or enhancement artefacts, artefact control for HCV NS3 helicase inhibitor project, biochemical, LOPAC1280 (AID 687037); conditions: Cy5-DNA-NS3h complex fluorescence interference counterscreen
[4] = system: Aerobactin synthetase IucA (Klebsiella pneumoniae); assay: IucA aerobactin synthetase inhibitors, biochemical, Tocris library, absorbance (AID 1345561); conditions: purified IucA enzyme assay, absorbance (OD) read-out; stronger effect = lower value;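 tested at 8 µM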;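 note: 100% = enzyme without compound and 0% = no enzyme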
[5] = sensitizers of A549 cells to miR-34 induction, primary screen, imaging, A549 dox-inducible miR-34, nuclei and caspase counts (AID 1347080;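 active = compounds whose cell count with miR-34 switched on is under 0.7 times the count with it off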); conditions: A549 miR-34 inducible, Hoechst nuclei count, 48 h
[6] = phospholipid biosynthesis inhibitors in animal cells, primary screen, cell-based, LOPAC library, screen 4 (AID 1347384); conditions: phospholipid biosynthesis inhibition screen, at 10 µM
[7] = viability rescue of complex I mutant cybrids, primary screen, cell-based, galactose medium, ATP luminescence (AID 1645843;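 active = z-score of at least 1.8 in each of two replicates, scored against plate mean and spread of sample wells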;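 note: positive z means more ATP and so rescue of galactose-driven cybrid death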); conditions: complex I mutant cybrid cells, 72 h, stronger effect = higher value
[8] = stronger effect = lower value, cell number ratio, induced over uninduced
[9] = measured here: relative caspase fold change +Dox/-Dox
[10] = measured here: total cells with miR-34 induction, stronger effect = lower value
[11] = measured here: total cells without miR-34 induction

| Structure (SMILES) | period change [1] | inhibition [2] | fluorescence ratio (interference) [3] | remaining activity [4] | fold change [5, 8] | fold change [5, 9] | cell count [5, 10] | cell count [5, 11] | outcome [6] | z-score [7] |
| --- | --- | --- | --- | --- | --- | --- | --- | --- | --- | --- |
| C[C@@H](CN1CCC(Cc2ccccc2)CC1)[C@@H](O)c1ccc(O)cc1 | 0.12 h (inactive) | -3% (inactive) | 1 (inactive) | 113% (inactive) | 0.971 (inactive) and 0.906 (inactive) | 0.907 and 0.699 | 9590 and 8970 | 9880 and 9910 | inactive | -1.21 (inactive) and -0.605 (inactive) |
| CCCCCCN(CCCCCC)C(=O)Cc1c(-c2ccc(F)cc2)[nH]c2ccccc12 | -0.08 h (inactive) | 1% (inactive) | 1 (inactive) | 100% (inactive) | 1.29 (inactive) and 0.933 (inactive) | 1.15 and 0.997 | 5020 and 4030 | 3880 and 4320 | inactive | -1.04 (inactive) and -1.23 (inactive) |
| Clc1ccc(N2CCN(Cc3c[nH]c4ncccc34)CC2)cc1 | 0.105 h (inactive) | 12% (inactive) | 1 (inactive) | 95.2% (inactive) | 1.07 (inactive) and 0.896 (inactive) | 0.721 and 0.794 | 9090 and 6380 | 8470 and 7120 | inactive | -0.965 (inactive) and -1.05 (inactive) |
| CC(C)(C=O)Cc1cc(C(C)(C)C)c(O)c(C(C)(C)C)c1 | 0.05 h (inactive) | 0% (inactive) | 1 (inactive) | 125% (inactive) | 1.05 (inactive) and 0.927 (inactive) | 1.79 and 0.718 | 9400 and 9850 | 8980 and 10600 | inactive | -1.33 (inactive) and -0.18 (inactive) |
| O=C(O)c1cc(=O)c2c(Cl)cc(Cl)cc2[nH]1 | -0.065 h (inactive) | -1% (inactive) | 1 (inactive) | 90.4% (inactive) | 0.981 (inactive) and 0.957 (inactive) | 0.527 and 0.88 | 10000 and 8540 | 10200 and 8930 | inactive | 0.135 (inactive) and -0.315 (inactive) |
| COc1ccc(NC(=O)c2ccc(-c3ccc(-c4noc(C)n4)cc3C)cc2)cc1N1CCN(C)CC1 | 0.065 h (inactive) | -3% (inactive) | 0.9 (inactive) | 119% (inactive) | 0.954 (inactive) and 1.08 (inactive) | 0.805 and 0.587 | 510 and 1390 | 535 and 1290 | inactive | -1.29 (inactive) and -0.715 (inactive) |
| Nc1ncnc2c1ncn2C1CCCO1 (stereo not given) | -0.01 h (inactive) | -1% (inactive) | 1 (inactive) | 110% (inactive) | 0.951 (inactive) and 0.846 (inactive) and 0.927 (inactive) | 1.64 and 1.08 and 0.781 | 9560 and 5440 and 8660 | 10100 and 6440 and 9350 | inactive | 0.435 (inactive) and -0.32 (inactive) |
| S=C(S)N1CCCC1 | 0.08 h (inactive) | -2% (inactive) | 1 (inactive) | 87.7% (inactive) | 0.892 (inactive) and 0.97 (inactive) | 1.02 and 0.891 | 6850 and 8740 | 7680 and 9010 | inactive | -1.38 (inactive) and -1.23 (inactive) |
| CCN(CC)CCOC(=O)c1cc(Cl)c(N)cc1OC | -0.055 h (inactive) | -6% (inactive) | 1 (inactive) | 95% (inactive) | 0.965 (inactive) and 0.955 (inactive) | 1.47 and 1.03 | 10500 and 9010 | 10800 and 9430 | inactive | 0.75 (inactive) and 0.1 (inactive) |
| C=CCN1CCc2cc(O)c(O)cc2C(c2ccccc2)C1 (stereo not given) | 0.045 h (inactive) | -4% (inactive) | 0.9 (inactive) | 113% (inactive) | 0.956 (inactive) and 0.974 (inactive) | 1.26 and 0.531 | 10300 and 8820 | 10700 and 9060 | inactive | -1.29 (inactive) and -0.785 (inactive) |
| CCn1c(=O)[nH]c2cc(Cl)c(Cl)cc21 | 0.01 h (inactive) | -2% (inactive) | 1 (inactive) | 114% (inactive) | 0.936 (inactive) and 0.878 (inactive) | 1.34 and 0.845 | 8830 and 7930 | 9440 and 9020 | inactive | 0.275 (inactive) and 0.885 (inactive) |
| NC(=O)CNCCC(c1ccccc1)c1ccccc1 | -0.275 h (inactive) | 0% (inactive) | 1.1 (inactive) | 72.6% (inactive) | 0.993 (inactive) and 0.866 (inactive) | 1.46 and 1.33 | 9880 and 8250 | 9950 and 9520 | inactive | -0.185 (inactive) and 0.085 (inactive) |
| CCCN(CC1CC1)c1nc(C)nc(Nc2c(Cl)cc(Cl)cc2Cl)c1Cl | 0.125 h (inactive) | -2% (inactive) | 1 (inactive) | 116% (inactive) | 1.08 (inactive) and 0.941 (inactive) | 0.691 and 0.818 | 9180 and 7650 | 8510 and 8120 | inactive | -1.02 (inactive) and -0.83 (inactive) |
| CNC(=O)c1cc2c(cn1)[nH]c1ccccc12 | -0.24 h (inactive) | 0% (inactive) | 1 (inactive) | 99.6% (inactive) | 0.95 (inactive) and 0.891 (inactive) | 1.84 and 0.981 | 8950 and 7610 | 9420 and 8540 | inactive | 2.76 (active) and 1.85 (inactive) |
| CCCCCCCC/C=C\CCCCCCCC(=O)NCCO | 0.02 h (inactive) | -1% (inactive) | 1 (inactive) | 112% (inactive) | 1.03 (inactive) and 1.01 (inactive) and 0.976 (inactive) | 0.948 and 0.828 and 0.812 | 10400 and 5960 and 9000 | 10100 and 5900 and 9210 | inactive | -1.28 (inactive) and -0.79 (inactive) |
| COC1(C2=NCCN2)COc2ccccc2O1 (stereo not given) | 0.04 h (inactive) | -3% (inactive) | 0.9 (inactive) | 126% (inactive) | 0.986 (inactive) and 0.983 (inactive) | 1.8 and 0.411 | 10100 | 10300 and 10200 | inactive | -0.135 (inactive) and -0.24 (inactive) |
